HCV inh: blocks hepatitis C virus. 340,000 compounds, 3.4% hits. Potency, µM (titrated, usually from 41.8 µM), for inactives: at the highest dose activity change, negative = inhibition, most hits filed as inhibitors. Huh7.5.1 HCVcc-Cre infection, luciferase reporter, 44 h; further: potency means the concentration at half of the fitted maximal effect; on the % scale 0 is the no-effect control and ±100 the full control effect
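Infectious HCVcc-Cre (~0.5 moi) was added to cells just after compound, with cells seeded 4 h earlier at 1,000 per well. Luciferase activity after 44 h culture reported infection; substrate was incubated 15 min at room temperature before reading.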
Cycloheximide cs: affects cycloheximide protein synthesis inhibition readout, counter-screen; cell reporter, cycloheximide protein synthesis inhibition counterscreen; max response, %; 300,000 compounds, 12% hits; AID 2314; in the data active means max response mostly above about 13%, no sharp cut-off; inactive means mostly below about 14%; further: read at 38.3 µM for the half of the compounds with a filed dose; 0% is about no effect
Shiga inhibitor: Shiga toxin inhibition; Vero cells, Shiga toxin protein synthesis inhibition reporter; inhibition, % at 38.7 µM; 290,000 compounds, 9.2% hits; AID 2315; in the data active means inhibition mostly above about 28%, no sharp cut-off; inactive means mostly below about 43%; further: 0% is about no effect
HCMV antiviral: human cytomegalovirus inhibition; HFF cells, HCMV-luciferase reporter, 72 h; active compounds read low; activity change, negative = inhibition, % at 57.5 µM; 410,000 compounds, 4.5% hits; AID 1259415; in the data active means activity change below about -60%; inconclusive means no clear call, values can overlap the other calls; inactive means above about -39%; further: on the % scale 0 is the no-effect control and ±100 the full control effect
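Screen run at 2 compound doses on HFFs infected with reporter HCMV, MOI 1 PFU/cell. Luciferase activity from cell lysates at 72 h post infection gave inhibition relative to buffer-only and Salinomycin wells.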
Pf growth 48h: inhibits P. falciparum growth in the first generation, 48 h | P. falciparum luciferase growth in erythrocytes, 48 h | 310,000 compounds, 5.9% hits | Potency, µM (highest dose often 28.7 µM), without a hit: at the top dose activity change, negative = inhibition, most hits filed as inhibitors; further: potency means the concentration at half of the fitted maximal effect; on the % scale 0 is the no-effect control and ±100 the full control effect
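Compounds are pin-transferred into medium, infected erythrocytes (2% hematocrit, 0.1% parasitemia final) are added, and plates sit one parasite generation at 37 C in 5% CO2. Detection reagent is then added and luminescence measured.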
Pf growth 96h: inhibits malaria parasite growth, 96 h. P. falciparum luciferase reporter growth, 96 h. Potency, µM (doses to about 28.7 µM), for inactives: at the top dose activity change, negative = inhibition, actives largely listed as inhibitors. 320,000 compounds, 6.9% hits; further: potency means the concentration at half of the fitted maximal effect; on the % scale 0 is the no-effect control and ±100 the full control effect
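Readout is luminescence from an integrated firefly luciferase in P. falciparum. Red cells, 2% hematocrit and 0.05% parasitemia final, were cultured with compound through two parasite generations (96 hours) at 37 C, 5% CO2.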
* marks the source's active call; other numbers are inactive results; ? = inconclusive; . = not tested or not shown; [ ] = dose if it differs, or a comment. Rows were chosen to be rich in hits. Some 21% of all compounds tested hit in one or more screens of this group. Unless noted, the call rests on the fitted dose curve; in most records, active means well fitted inhibition curve with a large enough effect; inconclusive means small, poorly fitted or top-dose-only effect, or another doubt; inactive means no such curve, though single readings can be large or run the other way.

SMILES	HCV inh	Cycloheximide cs	Shiga inhibitor	HCMV antiviral	Pf growth 48h	Pf growth 96h
COc1cccc(C(=O)NC2CCCc3ccccc32)c1 (configuration not stated)	-6.1%	14.1	.	26.2	-17.6%	?
COC(=O)c1cc2oc(C)cc2n1Cc1cccc(Cl)c1	.	.	.	14.2	.	.
CCCCC(CC)CNC(=O)c1ccc(Cn2c(=O)[nH]c3cc(OC)c(OC)cc3c2=O)cc1 (configuration not stated)	.	.	.	-2.7	.	.
O=C(CN1CCc2ccccc21)NC(=O)NC1CCCCC1	-4.8%	-3.5	-6.3	65.1	-2.9%	19.2%
O=C(NCCCn1ccnc1)C1CCN(S(=O)(=O)c2ccc(F)cc2)CC1	-3.9%	-9.8	-9.0	7.2	3.8%	2.5%
COC(=O)C1CC2=C(CCCC2=O)N(c2ccccc2)C1=O (configuration not stated)	?	.	.	19.2	.	.
CCC(=O)N1CCCc2cc(S(=O)(=O)CCC(=O)Nc3ccccc3C)ccc21	1.5%	-0.7	2.7	-36.3	-24.5%	5.86µM*
COCc1nc2ccccc2n1Cc1ccc(Br)cc1	7.6%	26.3	43.3	49.7	?	-1.0%[5.75 µM]
CCCCCCCCC1=NCCc2c1[nH]c1ccccc21	?	-5.1	2.2	27.4	-6.5%[0.00184 µM]	?
CCc1cc(C(=O)Cc2cnn(-c3ccccc3)c2)c(O)cc1O	-15.8%	22.8	17.0	-3.5	?	?
CC1(C(=O)NS(=O)(=O)c2cccc(C#N)c2)CCN1C(=O)c1ccccc1 (configuration not stated)	.	.	.	-17.5	.	.
CC(=O)Oc1ccc(N2C(=O)CCC2=O)cc1	8.2%	-1.3	-5.4	20.7	23.4%	-12.5%
O=c1c2ccccc2nc(/C=C/c2ccc(Br)cc2)n1CCO	-10.0%	.	.	-37.5	.	.
Cc1csc(NC(=O)c2ccc(S(=O)(=O)N3CCCC3)cc2)n1	-0.6%	17.1*	39.3	-1.0	55.1%	-2.5%
O=C(O)c1cccc(S(=O)(=O)Nc2ccccc2C(=O)NCCc2ccccc2)c1	-7.1%	28.9*	46.0*	59.5	51.9%	46.0%
CC(C)(C)C(=O)Nc1ccc(-c2nc3ccc(NC(=O)C(C)(C)C)cc3[nH]2)cc1	.	.	.	39.6	.	.
Cc1nc2ccc(NC(=O)N3CCCCC3)cc2s1	-6.3%	28.1*	40.8*	6.6	31.5%	.
O=C(CSc1cn(CCNC(=O)c2ccc3ccccc3c2)c2ccccc12)NCc1ccco1	?	14.5*	21.8	-68.2*	?	?
Cc1ccc(S(=O)(=O)N2CCN(CCOc3c(Cl)cccc3Cl)CC2)cc1C	-5.0%	.	.	-28.0	?	-6.4%
Cc1nn(Cc2ccccc2Cl)c(C)c1NC(=O)c1nc2ncccn2n1	15.8%	-1.4	13.1	-62.7*	-17.7%	26.4%
Brc1ccc(/C=N/Nc2nc3ccccc3o2)cc1	-15.4%	41.5*	57.3*	-9.3	75.6%	?
NC(=S)N/N=C/c1ccccc1O	0.8%	1.1	-1.1	-22.3	0.329µM*	1.04µM*
CC1=CC(C)C(CN(CCC[N+](C)(C)C)C(=O)Nc2ccccc2)C(C)C1 (configuration not stated)	28.7%	8.4	16.1	3.7	?	11.7µM*
Fc1ccc(-c2cc(-c3ccc(F)cc3)c3c(n2)-c2cc(F)ccc2OC3)cc1	.	.	.	12.0	.	.
Cc1cc(OCc2cc(C(=O)N(C)C(C)c3ccccn3)no2)cc(C)c1Cl (configuration not stated)	?	41.0*	101.8*	51.3	6.5%	5.0%
SMILES	HCV inh	Cycloheximide cs	Shiga inhibitor	HCMV antiviral	Pf growth 48h	Pf growth 96h
COc1ccc(-c2nc(C(N)=O)c3[nH]c(=O)n(-c4cccc(Cl)c4)c3n2)cc1OC	?	-4.6	-1.2	-30.0	?	-13.2%
CCN(Cc1ccccc1)S(=O)(=O)c1ccc(F)c(C(=O)Nc2ccc(C(C)C)cc2)c1	.	.	.	-16.4	.	.
Cc1ccccc1C(=O)N1c2ncnn2C2(CCCCC2)[C@@H]2CCCC[C@@H]21	.	.	.	-11.9	.	.
COC(=O)N/N=C/c1cn(CCCOc2ccccc2)c2ccccc12	?	39.5*	72.1*	69.7	101.6%	178.8%
COc1ccc(Nc2oc(COc3ccc(OC)cc3)nc2C#N)cc1	?	-2.4	2.9	-69.7*	?	24.9%
COC(=O)c1ccc2[nH]c3c(c2c1)CC(C)CC3 (configuration not stated)	?	35.5*	58.7*	-22.9	28.9%	?
O=C(Nc1ccc2c(c1)CCC2)c1ccc(F)c(S(=O)(=O)N2CCOCC2)c1	15.8µM*	26.5*	35.7*	?	0.1%	?
COc1ccc(-n2nnnc2-c2cccnc2)cc1	-4.4%	0.9	-10.0	38.6	0.1%	9.28µM*
Cc1ccc(NC(=O)N(C)C)cc1Cl	.	10.9*	13.6	.	.	.
COc1ccc(/C=C/C(=O)OC2CCCN(C)C2)cc1 (configuration not stated)	8.5%	25.7*	47.8*	44.4	16.8%	?
O=C(Oc1ccc(F)cc1)c1cccnc1	1.9%	3.4	-5.2	-3.9	-22.1%	?
CCN1c2ccccc2-c2nc3ccccc3n2C1c1cccnc1 (configuration not stated)	?	0.2	19.0	6.9	9.28µM*	-2.1%[5.75 µM]
CCc1cc(=O)oc2cc(C)cc(OCC(=O)NCCc3c[nH]c4ccccc34)c12	2.24µM*	-4.2	-5.4	-23.0	1.85µM*	2.62µM*
CCOc1ccc(NC(=O)C2CCN(C(=O)N3CC(C)Oc4ccc(Cl)cc43)CC2)cc1 (configuration not stated)	.	.	.	-3.9	.	.
COCC(=O)N1c2nc(C(C)C)nn2C2(CCCCC2)[C@@H]2CCCC[C@@H]21	.	.	.	57.6	.	.
Cc1oc2ncn(CC(C)C)c(=O)c2c1C(=O)NCCCN1CCCCC1C (configuration not stated)	.	.	.	5.7	.	.
Cc1ccc(NS(=O)(=O)c2ccc(N3CCN(c4ccc(O)cc4)CC3)c([N+](=O)[O-])c2)c(C)c1	?	-2.3	-1.6	-63.9*	?	?
CN1C(=O)[C@@]2(O[C@H]3c4ccccc4C=CN3C3=C2C(=O)CCC3)c2ccccc21	.	.	.	-29.2	.	.
COC(=O)CN1C(=O)[C@@H]2[C@H](C1=O)[C@@H]1CC(C(=O)OC)=C[C@@H](C(=O)OC)[C@@H]3C1=C(C(=O)[C@@]3(C)NC(=O)c1ccccc1)[C@@H]2C	-20.7%	.	.	-65.6*	.	.
Cc1ccc(C2c3[nH]c4ccccc4c3CCN2C(=O)Nc2ccc(C)c(C)c2)cc1 (configuration not stated)	.	.	.	63.0	.	.
Cn1c(=O)c2c(nc(CN3CCc4ccccc4C3)n2Cc2cccc(Cl)c2)n(C)c1=O	?	-3.0	-7.2	-27.1	3.29µM*	1.85µM*
CCOc1ccccc1-n1c(=S)sc2c(=O)n(-c3ccccc3)c(=S)[nH]c21	?	-6.5	17.7	9.7	-4.3%	?

Compound activity: PubChem BioAssay, National Center for Advancing Translational Sciences (NCATS)
